Results reported in PubChem BioAssay (NCATS).
Records with an inconclusive call do not appear. Entries that show only a call come without a potency. Activity calls are given as the source filed them. Calls follow the shape of the dose curve; as a rule, active = well fitted inhibition curve with a large enough effect; inconclusive = small, poorly fitted or top-dose-only effect; inactive = flat fitted curve, though single readings scatter.

target: Glutathione peroxidase 1 (Homo sapiens) (UniProt P07203); experiment: Primary qHTS Assay for Inhibitors of Recombinant Selenoprotein Glutathione Peroxidase 1 (GPX1) (AID 1845191); conditions: recombinant GPX1, GR-coupled NADPH fluorescence, 15 min; series mostly up to 48.8 µM; also: nearly all actives have a fitted effect of over 65% in size
Method in brief: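 NADPH consumption tracked by fluorescence at 340/450 nm between t=0 and t=15 min, room temperature. Final mix: 10 nM GPX1, 100 nM glutathione reductase, 1 mM GSH, 0.5 mM NADPH, 0.5 mM cumene hydroperoxide, 0.01% BSA; 30 min compound–enzyme preincubation.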
Potency is read from the fitted curve at half-maximal effect.

Sequence of Glutathione peroxidase 1 (Homo sapiens) (P07203 whole entry, looked up): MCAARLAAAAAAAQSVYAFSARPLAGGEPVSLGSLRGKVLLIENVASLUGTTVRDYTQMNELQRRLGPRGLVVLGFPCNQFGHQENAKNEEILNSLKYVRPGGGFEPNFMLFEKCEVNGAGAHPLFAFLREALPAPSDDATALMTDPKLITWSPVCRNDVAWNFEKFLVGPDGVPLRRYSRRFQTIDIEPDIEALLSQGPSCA

Row | Structure (SMILES) | Potency
1 | CCN(CCN(C)C)C(=O)CNCc1cc(C(=O)O)ccn1 | inactive
2 | Nc1ccccc1NC(=O)CCCCCCC(=O)Nc1ccccc1 | inactive
3 | COc1cccc(-n2c(=O)[nH]c3cc(Cl)n(-c4ccc(-c5cccc(OC)c5O)cc4)c3c2=O)c1 | inactive
4 | Cn1c(/C=C/C(=O)NO)ccc1/C=C/C(=O)c1cccc(F)c1 | inactive
5 | O=S(=O)(Nc1cccc(-c2ccc(N3CCOCC3)nn2)c1)c1cc(C(F)(F)F)ccc1Cl | inactive
6 | COc1cc2oc(-c3ccccc3)cc(=O)c2c(OC)c1OC | inactive
7 | CCO/N=C(\C(=O)N[C@@H]1C(=O)N2C(C(=O)O)=C(Sc3nc(-c4cc[n+](C)cc4)cs3)CS[C@H]12)c1nsc(NP(=O)(O)O)n1 | 4.04 µM (active)
8 | Fc1ccc(N2CCN(c3nc4ccccc4c4nc(-c5cccnc5)nn34)CC2)cc1 | inactive
9 | COc1cccc(N2CCN(C(=O)Cn3ncc4c3-c3ccccc3OC4)CC2)c1 | inactive
10 | C=C1/C(=C/C=C2\CCC[C@]3(C)[C@@H]([C@H](C)CCCC(C)(C)O)CC[C@@H]23)C[C@@H](O)[C@@H](OCCCO)[C@@H]1O | inactive
11 | COC(=O)CCSC/C=C(\C)CCn1cc(CCc2ccc(-c3ccccc3)cc2)nn1 | inactive
12 | O=C(CCCCCCSc1ccc2ccccc2c1)NO | inactive
13 | COc1ccc(-c2c(C)nn3c4c(cnc23)C(=O)CC(c2ccc(C)cc2)C4)cc1 (stereo not given) | inactive
14 | CC(C)Oc1ccc(-c2c[nH]cc2CN(C)CCN)cc1 | inactive
15 | COc1ccc(Nc2cc(C)c3cc(NC(=O)c4cc(OC)cc(OC)c4)ccc3n2)cc1 | inactive
16 | CCC(Sc1nnc2c(n1)[nH]c1ccccc12)C(=O)N1c2ccccc2Sc2ccccc21 (stereo not given) | inactive
17 | COc1ccc(C(=O)Nc2ccc3oc(-c4ccc(F)cc4Cl)nc3c2)cc1 | inactive
18 | CN(Cc1ccccc1)C(=O)[C@H](NC(=O)c1cc2cc(NC(=O)c3ccccc3-c3ccc(C(F)(F)F)cc3)ccc2n1C)c1ccccc1 | inactive
19 | CC(=O)CCC1C(=O)N(c2ccccc2)N(c2ccccc2)C1=O | inactive
20 | Cc1ccc(C(=O)/C=C/c2ccccc2)s1 | inactive

Row | Structure (SMILES) | Potency
21 | CC[C@H](C)C1NC(=O)[C@H](Cc2ccc(O)cc2)NC(=O)[C@@H](N)CSSC[C@@H](C(=O)N2CCC[C@H]2C(=O)N[C@@H](CC(C)C)C(=O)NCC(N)=O)NC(=O)[C@H](CC(N)=O)NC(=O)[C@H](CCC(N)=O)NC1=O (stereo not given in full) | inactive
22 | O=[N+]([O-])c1ccc(Nc2nc(N3CCOCC3)nc(N3CCOCC3)n2)cc1 | inactive
23 | COc1ccc(Cl)cc1NC(=O)Nc1cc(C)nc2ccccc12 | inactive
24 | CCN(C(=O)CO)[C@H]1CN(C(=Nc2cccc(OC(F)F)c2)NC#N)N=C1c1ccc(Cl)c(Cl)c1 | inactive
25 | O=C(O)C1=C(CSc2nnnn2CS(=O)(=O)O)CS[C@@H]2[C@@H](NC(=O)[C@H](O)c3ccccc3)C(=O)N12 | 11.4 µM (active)
26 | C=CC[N@@+]12CC[C@]34c5ccccc5N5/C=C6\C7N(/C=C(\C53)[C@@H](C[C@@H]41)/C(=C/CO)C2)c1ccccc1[C@@]71CC[N@@+]2(CC=C)C/C(=C\CO)[C@@H]6C[C@@H]12 (stereo not given in full) | inactive
27 | O=S1(=O)CCN(CN2CCS(=O)(=O)NC2)CN1 | inactive
28 | COc1ccccc1Nc1nc(-c2sc(NC(C)=O)nc2C)cs1 | 20.2 µM (active)
29 | CNCCN1CCC(OCc2ccccc2)CC1 | inactive
30 | Cc1c(C(=O)Nc2cccc(-c3nc4ccccc4s3)c2)oc2ccc(F)cc12 | inactive
31 | Cc1ccc2occ(-c3cc(-c4ccc(F)cc4)nc4c3COc3ccc(F)cc3-4)c(=O)c2c1 | inactive
32 | Cn1cc(C(=O)Cc2ccccc2)cc1/C=C/C(=O)NO | inactive
33 | COCC1=C(C(=O)O)N2C(=O)[C@@H](NC(=O)/C(=N\OC)c3csc(N)n3)[C@H]2SC1 | 18 µM (active)
34 | CC(C)CCC[C@@H](C)[C@H]1CC[C@H]2[C@@H]3CC[C@H]4C[C@@H](O)CC[C@]4(C)[C@@H]3CC[C@]12C | inactive
35 | CCc1ccccc1N1C(=O)N(Cc2cc(=O)n3ccccc3n2)c2ccccc2S1(=O)=O | inactive
36 | O=C(O)c1ccc2nc(-c3cc(Cl)cc(Cl)c3)oc2c1 | inactive
37 | O=C(O)C1CCc2cc(C3CCCCC3)c(Cl)cc21 (stereo not given) | inactive
38 | Nc1nc(CC(=O)Nc2ccc(CCNC[C@H](O)c3ccccc3)cc2)cs1 | inactive
39 | CC(C)c1c(-c2cnn(C(C)(C)C)c2)nc2c(C#N)c[nH]n2c1=O | inactive
40 | CCCCCCCCCC(=O)OCCN1CCN(CC/C=C2\c3ccccc3Sc3ccc(C(F)(F)F)cc32)CC1 | inactive
